Here are results for five compounds from PubChem BioAssay.

Test [1] in a line: binders of probe aFSTL3 on microarray, primary screen, stem cell growth factor project, biochemical, small-molecule microarray, fluorescence 635/667 (AID 1064).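 Also: measures binding of the biotinylated anti-FSTL3 antibody to printed compounds.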 The note with it: higher = more signal.
Test [2] is described as follows: binders from COS7 lysate, DM2A8 probe, primary screen, torsin A project, cell lysate, small-molecule microarray, fluorescence 635/667 (AID 1065). To be noted: higher = more signal, COS7 lysate expressing mutant human TOR1A.
The nature of test [3]: binders of probe aFGF2 on microarray, primary screen, stem cell growth factor project, biochemical, small-molecule microarray, fluorescence 635/667 (AID 1067).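 Also: measures binding of biotinylated aFGF2 protein to printed compounds on slides; z-score merges feature fluorescence and signal-to-noise across triplicate slides.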 To be noted: higher = more signal.
A short description of test [4]: binders of probe aFGF10 on microarray, primary screen, stem cell growth factor project, biochemical, small-molecule microarray, fluorescence 635/667 (AID 1071).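 Also: score merges 667 nm spot intensity and signal to noise from triplicate slides.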 The note with it: higher = more signal.
Test [5] deals with Neurogenic locus notch homolog protein 2 (Homo sapiens) (UniProt Q04721). Kind of test: Notch2 binders on small-molecule microarrays, primary screen, biochemical, small-molecule microarray, 635 nm fluorescence, stem cell growth factors (AID 1073). To be noted: Notch2 binding, higher = more signal.
The target of test [6] is Pro-neuregulin-1, membrane-bound isoform (Homo sapiens) (UniProt Q02297). The experiment in a line: NRG1 binders on small-molecule microarrays, primary screen, psychiatric disease protein project, biochemical, small-molecule microarray, fluorescence 635/667 (AID 1075).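 Also: score combines 667 nm spot fluorescence with signal to noise.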 The note with it: NRG1 binding, 635 nm fluorescence, higher = more signal.
Pro-neuregulin-1, membrane-bound isoform (Homo sapiens), sequence (Q02297 whole entry, looked up, the tested form may be a part, canonical isoform): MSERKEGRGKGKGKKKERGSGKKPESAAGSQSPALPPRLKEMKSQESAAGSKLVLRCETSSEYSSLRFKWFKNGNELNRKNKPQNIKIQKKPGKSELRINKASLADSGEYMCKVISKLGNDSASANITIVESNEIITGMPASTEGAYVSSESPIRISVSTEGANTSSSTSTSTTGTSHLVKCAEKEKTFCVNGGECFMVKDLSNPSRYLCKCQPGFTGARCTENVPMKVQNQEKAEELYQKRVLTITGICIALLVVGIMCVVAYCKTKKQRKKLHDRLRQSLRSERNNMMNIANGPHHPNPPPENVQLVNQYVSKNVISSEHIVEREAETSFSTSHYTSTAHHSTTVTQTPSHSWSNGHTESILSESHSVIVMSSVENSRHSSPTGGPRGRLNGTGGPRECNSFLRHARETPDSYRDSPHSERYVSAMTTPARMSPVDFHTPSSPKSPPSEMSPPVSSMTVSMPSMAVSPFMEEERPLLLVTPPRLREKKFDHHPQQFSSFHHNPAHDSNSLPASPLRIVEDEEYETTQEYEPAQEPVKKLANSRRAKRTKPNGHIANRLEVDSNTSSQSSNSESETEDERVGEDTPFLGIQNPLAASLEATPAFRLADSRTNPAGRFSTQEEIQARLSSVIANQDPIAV
Test [7] deals with Neuregulin-1 EGF-like domain. The experiment in a line: binders of neuregulin-1 EGF-like domain, primary screen, biochemical, small-molecule microarray, 635 nm fluorescence (AID 1081).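 Also: binding of the protein to compounds printed on small-molecule microarray slides.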 The note with it: small-molecule microarray binding, higher = more signal.
A short description of test [8]: FRG1 promoter luciferase signal modulators, primary screen, FRG1 inhibition for FSHD, cell-based, C2C12 myotubes, firefly/Renilla luciferase, luminescence (AID 1084). To be noted: higher = more signal, called active from +8 up or from −8 down.
Test [9] in a line: binders of probe aFST on microarray, primary screen, stem cell growth factor project, biochemical, small-molecule microarray, fluorescence 635/667 (AID 1086).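 Also: score merges 667 nm fluorescence with signal-to-noise of each printed compound spot.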 To be noted: higher = more signal.
The nature of test [10]: binders of probe aHhip on microarray, primary screen, stem cell growth factor project, biochemical, small-molecule microarray, fluorescence 635/667 (AID 1087).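 Also: score merges spot fluorescence at 667nm with spot signal to noise ratio.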 The note with it: higher = more signal.
For test [11], the system named is PRMT1 (protein arginine N-methyltransferase 1). Kind of test: PRMT1 binders on small-molecule microarrays, primary screen, biochemical, small-molecule microarray, 635 nm fluorescence (AID 1088).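 Also: binding of Prmt1 protein to compounds spotted on small-molecule microarray slides.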 To be noted: small-molecule microarray binding, higher = more signal.
Test [12] is described as follows: yeast growth modulation, basal conditions, primary screen, YJM789 clinical isolate, OD600, 24 h (AID 1089).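 Also: growth of clinical yeast isolate S. cerevisiae YJM 789 seeded 1000 cells per well; test concentration not given here.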 The note with it: S. cerevisiae YJM789 growth, higher = more signal, called active from +8 up or from −8 down.
Test [13] can be described thus: fission yeast growth modulation, primary screen, strain 972, OD600, 24 h, no modulator (AID 1090).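 Also: basal condition with compound alone and no growth modifier present; test concentration not given here.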 To be noted: S. pombe 972 growth, higher = more signal, called active from +8 up or from −8 down.
Test [14] can be described thus: S. cerevisiae growth modulation with rapamycin, primary screen, strain BY4716, OD600, 96 h (AID 1091). Also: test concentration not given here. The note with it: higher = more signal, called active from +8 up or from −8 down.
For test [15], the target named is Torsin-1A-interacting protein 2 (Homo sapiens) (UniProt Q8NFQ8). The experiment in a line: LULL1 binders on small-molecule microarray, primary screen, cell lysate, human LULL1 lysate, 635/667 nm fluorescence (AID 1092).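 Also: score merges per-feature 667 nm fluorescence with signal-to-noise.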 The note with it: hLULL1 lysate binding, 635 nm fluorescence, higher = more signal.
Torsin-1A-interacting protein 2 (Homo sapiens), sequence (Q8NFQ8 whole entry, looked up): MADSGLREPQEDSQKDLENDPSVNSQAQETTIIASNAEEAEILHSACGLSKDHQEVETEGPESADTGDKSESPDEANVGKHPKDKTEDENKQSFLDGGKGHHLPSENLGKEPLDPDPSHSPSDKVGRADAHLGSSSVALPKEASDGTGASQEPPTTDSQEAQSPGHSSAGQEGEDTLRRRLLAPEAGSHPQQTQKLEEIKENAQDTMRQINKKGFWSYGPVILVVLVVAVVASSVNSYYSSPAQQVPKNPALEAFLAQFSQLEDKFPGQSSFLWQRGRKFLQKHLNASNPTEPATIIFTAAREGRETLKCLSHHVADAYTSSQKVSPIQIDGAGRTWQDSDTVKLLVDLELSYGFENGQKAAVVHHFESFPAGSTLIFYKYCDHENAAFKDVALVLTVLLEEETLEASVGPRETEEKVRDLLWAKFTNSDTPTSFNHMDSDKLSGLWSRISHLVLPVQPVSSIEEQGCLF
The nature of test [16]: E. coli growth modulation, two-sided OD650, primary screen, E. coli filamentation project, strain DRC41, 24 h (AID 1093).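 Also: MC1000 strain lacking acrAB efflux and sulA so SOS filamentation is blocked; test concentration not given here.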 To be noted: OD650, 24 h, higher = more signal, called active from +8 up or from −8 down.
Test [17] can be described thus: small-molecule microarray binders of probe aLefty2, primary screen, biochemical, biotinylated probe, 635/667 nm fluorescence (AID 1094).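 Also: score merges spot fluorescence near 667 nm with spot signal-to-noise ratio.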 The note with it: higher = more signal.
For test [18], the system named is Noggin (protein binding on small-molecule microarray). Kind of test: Noggin binders on small-molecule microarray, primary screen, biochemical, 635/667 nm fluorescence (AID 1095).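 Also: score merges 667 nm feature fluorescence with signal to noise over triplicate slides.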 The note with it: 635 nm fluorescence, higher = more signal.
Test [19] addresses Neurogenic locus notch homolog protein 3 (Homo sapiens) (UniProt Q9UM47). The experiment in a line: NOTCH3 binders on small-molecule microarray, primary screen, biochemical, 635/667 nm fluorescence (AID 1096). To be noted: NOTCH3 binding, 635 nm fluorescence, higher = more signal.
Test [20] is described as follows: small-molecule microarray binders of probe aEGFR, primary screen, biochemical, biotinylated probe, 635/667 nm fluorescence (AID 1097).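 Also: probe is a biotinylated anti-EGFR antibody binding compounds printed on slides; score combines fluorescence near 667 nm and signal to noise of each spot.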 The note with it: higher = more signal.

Molecules are shown by their SMILES. Active and inactive are the calls of the source.

Neurogenic locus notch homolog protein 3 (Homo sapiens), sequence (Q9UM47 whole entry, looked up): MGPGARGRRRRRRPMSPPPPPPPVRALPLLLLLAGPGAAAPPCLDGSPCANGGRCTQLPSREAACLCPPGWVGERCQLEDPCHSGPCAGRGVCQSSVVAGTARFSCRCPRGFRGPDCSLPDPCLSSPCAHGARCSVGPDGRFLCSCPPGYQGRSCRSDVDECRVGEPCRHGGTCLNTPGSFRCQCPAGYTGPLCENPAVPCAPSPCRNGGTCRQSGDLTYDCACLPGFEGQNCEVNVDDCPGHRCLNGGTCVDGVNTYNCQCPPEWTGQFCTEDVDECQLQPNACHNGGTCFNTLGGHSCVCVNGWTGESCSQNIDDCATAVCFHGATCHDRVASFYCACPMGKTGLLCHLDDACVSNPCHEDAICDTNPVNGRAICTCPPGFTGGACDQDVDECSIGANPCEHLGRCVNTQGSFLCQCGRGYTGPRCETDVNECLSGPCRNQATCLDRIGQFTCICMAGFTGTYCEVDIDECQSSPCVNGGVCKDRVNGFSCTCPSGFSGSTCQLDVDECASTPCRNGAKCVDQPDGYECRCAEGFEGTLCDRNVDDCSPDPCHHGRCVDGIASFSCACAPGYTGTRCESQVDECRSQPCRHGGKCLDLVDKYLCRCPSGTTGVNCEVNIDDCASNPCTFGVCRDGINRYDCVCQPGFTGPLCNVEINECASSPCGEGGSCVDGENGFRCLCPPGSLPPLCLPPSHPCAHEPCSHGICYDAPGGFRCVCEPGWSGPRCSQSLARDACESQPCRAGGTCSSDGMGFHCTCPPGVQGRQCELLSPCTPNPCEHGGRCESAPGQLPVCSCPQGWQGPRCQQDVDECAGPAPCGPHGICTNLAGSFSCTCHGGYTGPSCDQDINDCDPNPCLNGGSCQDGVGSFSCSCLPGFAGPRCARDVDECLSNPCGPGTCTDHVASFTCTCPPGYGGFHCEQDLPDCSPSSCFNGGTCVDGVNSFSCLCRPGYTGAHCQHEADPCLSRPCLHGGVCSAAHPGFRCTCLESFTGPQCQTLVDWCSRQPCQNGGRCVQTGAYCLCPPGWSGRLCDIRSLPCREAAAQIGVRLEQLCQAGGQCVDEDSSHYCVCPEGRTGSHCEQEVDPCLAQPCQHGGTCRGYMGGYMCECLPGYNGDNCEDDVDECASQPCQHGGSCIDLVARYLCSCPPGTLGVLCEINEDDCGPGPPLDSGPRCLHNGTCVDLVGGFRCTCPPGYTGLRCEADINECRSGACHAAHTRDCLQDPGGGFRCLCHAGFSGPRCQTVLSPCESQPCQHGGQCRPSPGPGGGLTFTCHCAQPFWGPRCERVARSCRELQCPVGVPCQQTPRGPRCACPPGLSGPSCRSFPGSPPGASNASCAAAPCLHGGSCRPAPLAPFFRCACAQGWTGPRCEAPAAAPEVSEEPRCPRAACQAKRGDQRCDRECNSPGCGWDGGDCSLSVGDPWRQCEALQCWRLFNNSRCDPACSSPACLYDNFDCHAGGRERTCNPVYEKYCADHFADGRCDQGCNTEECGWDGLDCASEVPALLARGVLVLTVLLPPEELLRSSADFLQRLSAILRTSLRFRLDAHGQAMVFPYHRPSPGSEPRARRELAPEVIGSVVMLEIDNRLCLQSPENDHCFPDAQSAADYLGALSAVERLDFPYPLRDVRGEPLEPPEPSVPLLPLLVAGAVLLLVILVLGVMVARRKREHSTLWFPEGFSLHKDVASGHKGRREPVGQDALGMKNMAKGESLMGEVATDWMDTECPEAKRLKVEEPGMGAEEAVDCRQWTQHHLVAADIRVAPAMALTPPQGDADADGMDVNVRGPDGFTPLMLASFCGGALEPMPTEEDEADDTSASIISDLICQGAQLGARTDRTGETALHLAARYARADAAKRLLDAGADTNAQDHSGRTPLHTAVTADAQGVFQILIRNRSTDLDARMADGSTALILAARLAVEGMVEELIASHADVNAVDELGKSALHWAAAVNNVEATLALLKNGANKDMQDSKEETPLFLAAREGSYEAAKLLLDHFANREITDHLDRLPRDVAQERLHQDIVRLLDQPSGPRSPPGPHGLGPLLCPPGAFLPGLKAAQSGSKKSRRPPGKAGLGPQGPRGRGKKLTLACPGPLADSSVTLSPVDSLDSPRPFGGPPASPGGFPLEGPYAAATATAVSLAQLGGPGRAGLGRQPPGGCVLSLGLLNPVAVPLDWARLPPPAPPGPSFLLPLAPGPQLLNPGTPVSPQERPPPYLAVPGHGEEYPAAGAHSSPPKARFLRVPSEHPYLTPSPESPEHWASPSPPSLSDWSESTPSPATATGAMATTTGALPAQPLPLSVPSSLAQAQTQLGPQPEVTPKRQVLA

`C#CCN1[C@@H](Cc2ccccc2)C(=O)O[C@H](Cc2ccccc2)[C@@H]1/C=C/C1CC1`: the composite z-score was -0.733 in test [1]; 0.819 in test [2]; -0.0807 in [3]; 0.289 in test [4]; -0.271 in test [5]; -0.151 in test [6]. For the same compound, the composite z-score in [7] was 0.86; in [9], 0.426; in test [10], 0.198; in [11], -0.101; in test [15], 1.14; in test [17] it was -0.185. Besides, the composite z-score in test [18] was 0.33; in test [19], 0.246; in [20] it was -0.0422. The z-score in [8] is -3.46 (inactive); in [12], 0.295 (inactive); in test [13], -0.361 (inactive); in test [14], 0.148 (inactive); in [16] it was 0.855 (inactive).
Turning to `CN(C)CCCC[C@@H]1NC(=O)[C@H]2C[C@@H](C(=O)O)[C@@H](c3ccc(O)cc3)N2C1=O`, the composite z-score was 3.22 in test [1]; 2.34 in [2]; 0.653 in test [3]; 1.04 in test [4]; 1.64 in [5]; 2.84 in test [6]. For the same compound, the composite z-score is 1.38 in test [7]; 3.29 in test [9]; 1.38 in test [10]; 1.54 in test [11]; 4.23 in [15]; 1.55 in [17]. For the same compound, the composite z-score in [18] was 2.16; in test [19], 1.02; in test [20], 1.33. Besides, the z-score in test [8] was 2.42 (inactive); in test [12], -0.116 (inactive); in test [13], -1.99 (inactive); in [14], 0.193 (inactive); in [16], 2.11 (inactive).
Consider `COC(=O)[C@]1(CCC(=O)OC(C)(C)C)N=C(c2ccc(OCCCO)cc2)O[C@@H]1c1ccccc1N=[N+]=[N-]`, for which the composite z-score in [1] is 0.375; in [2], -0.135; in test [3] it was -0.132; in test [4], 0.171; in test [5], 0.552; in test [6], 0.623. Further, the composite z-score was 0.908 in test [7]; 0.219 in [9]; -0.484 in test [10]; 1.42 in test [11]; 2.08 in test [15]; 0.0664 in [17]. The composite z-score in [18] was 0.677; in test [19], 0.361; in test [20], -0.127. Besides, the z-score in [8] was 2.96 (inactive); in [12] it was 1.15 (inactive); in test [13], -0.491 (inactive); in test [14], 33.8 (active); in test [16], 0.217 (inactive).
Regarding `CC(C)=CCCC=C(C)C(O)C1C=CC2C(=O)N(c3ccccc3)C(=O)C2N1Nc1ccc(C#N)cc1` (stereo not given), the composite z-score in test [1] amounted to 0.314; in [2], 0.146; in test [3], 0.126; in test [4], 0.178; in test [5], 1.51; in test [6] it was 1.93. For the same compound, the composite z-score in test [7] is 1.23; in test [9], 0.257; in [10], -0.382; in test [11], 1.38; in test [15], 3.3; in test [17] it was -0.152. The results for the composite z-score in test [18], in test [19] and in test [20] were 0.0542, 1.01 and -0.0828, respectively. In addition, the z-score in test [8] was -1.36 (inactive); in [12], -1.67 (inactive); in test [13], 0.0768 (inactive); in [14], 2.31 (inactive); in test [16], -1.24 (inactive).
`O=C1O[C@@H](c2ccccc2)[C@@H](c2ccccc2)N2[C@@H](c3ccccc3OCCO)[C@]3(C(=O)Nc4ccc(C#CCCO)cc43)[C@@H](C(=O)NC[C@H](O)c3ccccc3)[C@H]12`: the composite z-score turned out to be 0.13 in [1]; 1.2 in test [2]; 0.277 in test [3]; 0.0012 in [4]; 0.381 in test [5]; 1.63 in [6]. Also, the composite z-score stood at 1.36 in test [7]; 0.372 in test [9]; 0.192 in test [10]; 1.54 in test [11]; 3.29 in test [15]; 1.07 in test [17]. Moreover, the composite z-score in test [18] was 1.37; in test [19] it was 0.944; in test [20], 0.506. In addition, the z-score in [8] is -2.14 (inactive); in [12] it was 2.3 (inactive); in [13], -1.71 (inactive); in test [14], 4.29 (inactive); in test [16], 0.535 (inactive).
